Assay results reported in PubChem BioAssay (NCI).
Compounds without any hit were thinned out: in the full panel of roughly 79,000, 15% have a hit. Values without a mark were called inactive. Activity calls are given as the source filed them. Rule as the data show it: active = growth inhibition above about 70%; inactive = the rest.

Legend:
[1] = NCI Yeast Anticancer Drug Screen. Data for the rad50 strain (AID 155);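 also: 0% = growth of vehicle-only cultures of the same strain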; conditions: S. cerevisiae rad50 strain growth inhibition; at 50.0 µM; hits give high values
How it was run: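 Inhibition values express reduced yeast growth in compound-treated cultures relative to vehicle-treated controls.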

[2] = NCI Yeast Anticancer Drug Screen. Data for the mec2-1 strain (AID 157); conditions: S. cerevisiae mec2-1 strain, at 50.0 µM, hits give high values
How it was run: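 Yeast mec2-1 mutant treated with compound. Readout: growth inhibition vs vehicle controls.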

[3] = NCI Yeast Anticancer Drug Screen. Data for the sgs1 mgt1 strain (AID 161);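 also: 0% = growth of cultures given vehicle only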; conditions: S. cerevisiae sgs1 mgt1 strain, at 50.0 µM, hits give high values
How it was run: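 Mutant yeast exposed to compound; growth scored against vehicle-only wells.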

[4] = NCI Yeast Anticancer Drug Screen. Data for the cln2 rad14 strain (AID 165);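 also: 0% = growth equal to vehicle treated cultures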; conditions: S. cerevisiae cln2 rad14 strain, at 50.0 µM, hits give high values
How it was run: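 cln2 rad14 yeast strain; compound exposure; growth inhibition read vs vehicle controls.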

[5] = NCI Yeast Anticancer Drug Screen. Data for the bub3 strain (AID 167); conditions: S. cerevisiae bub3 mutant strain, at 50.0 µM, hits give high values
How it was run: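 Steps: expose the mutant yeast strain to compound; grow alongside vehicle-treated cultures; measure growth; express inhibition against the vehicle cultures.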

[6] = NCI Yeast Anticancer Drug Screen. Data for the mlh1 rad18 strain (AID 175); conditions: S. cerevisiae mlh1 rad18 strain growth inhibition; at 50.0 µM; hits give high values
How it was run: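 Yeast w/ defined DNA-repair lesions; compound exposure; growth vs vehicle controls → % inhibition.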

| SMILES | growth inhibition [1] | growth inhibition [2] | growth inhibition [3] | growth inhibition [4] | growth inhibition [5] | growth inhibition [6] |
| --- | --- | --- | --- | --- | --- | --- |
| COc1cc(C)cc(OC)c1/C=C/C(=O)O | 8.4% | 11.1% | -8.6% | -13.6% | 1.75% | 2.25% |
| CCC1(CC)C(=O)N=C(c2ccccc2)N1C | -5.55% | -5.75% | 8.15% | -16% | -2.3% | -10.7% |
| CNc1nc(Cl)nc2c1nc(SC)n2-c1ccccc1 | 7.15% | -17.8% | 4.2% | -13.2% | 18.2% | 17.4% |
| Nc1cc([N+](=O)[O-])cc(S(=O)(=O)O)c1O | -5.15% | -2.95% | -14.2% | -65.8% | 7.45% | -26% |
| O=C1C=C2CCCCCCCC(C1)C2 (configuration not stated) | 11.8% | 1.1% | 2.25% | -1.75% | -1.15% | 3.2% |
| O=C(NC(=O)c1cccc(Cl)c1)Nc1ccccc1 | 3.1% | -15.1% | -19.6% | -22% | -10.7% | -5.15% |
| COc1ccc(/C=C2\CCC(Cc3ccccc3)(CN(C)C)C2=O)cc1 (configuration not stated) | 19.6% | -15.3% | 25.3% | 3.7% | -11.8% | -72.4% |
| Cc1ccc(C)c(NC(=O)C(=O)C2C(=O)C3=C(CC2(C)C)Nc2ccccc2S3)c1 (configuration not stated) | -21.2% | -20.2% | -14.1% | -21.5% | -28.4% | -33% |
| O=S(c1ccccc1)[C@H]1CC2C3CC4C2C4C31 (some centres not stated) | 2.3% | 4.7% | -1.7% | 4.45% | 19.9% | 17.9% |
| CC(=O)c1ccc(NC(=O)/C(=N\NC(N)=O)C(C#N)CC(C)(C)C=O)cc1 (configuration not stated) | 29.3% | 17.4% | -2.55% | 21.1% | 33.6% | 16.6% |
| Cc1nc(C(N)=S)sc1C(=O)CC(=O)C(=O)Nc1ccccc1[N+](=O)[O-] | 0.15% | -9% | 10.8% | 7% | 17.4% | 1.95% |
| CC1(C)CC(C)(C)c2c1oc(=O)c1c3c(oc(=O)c21)C(C)(C)CC3(C)C | 15.7% | -9.1% | 12.8% | 35.5% | 26.2% | -9.85% |
| CC1(C)CC[C@]2(C(=O)O)CC[C@]3(C)C(=CC[C@@H]4[C@@]5(C)CC[C@H](OC6OC(C(=O)O)C(O)C(O)C6O)C(C)(C)[C@@H]5CC[C@]43C)[C@@H]2C1 (some centres not stated) | 90.8% (active) | 91% (active) | 91.7% (active) | 92.5% (active) | 91.3% (active) | 88.7% (active) |
| O=S(=O)(N/N=C(/CC/C(=N\NS(=O)(=O)c1ccccc1)c1ccccc1)c1ccccc1)c1ccccc1 | 27.7% | 5.2% | 11.7% | 7.55% | -2% | 7.95% |
| O=C(CNc1ccccc1)c1ccc(O)c(C(=O)O)c1 (tested in a mixture with another compound) | -8.5% | -12.3% | -11.3% | -5.35% | -0.7% | 0.95% |
| O=c1cc(-c2ccccc2)c2ccccc2[nH]1 | 2.15% | -6.8% | -12.5% | 15.9% | -27.1% | -1% |
| Cc1cccc(CC(CC(=O)O)C(=O)O)c1 (configuration not stated) | 4.85% | 9.45% | -1.85% | 11.6% | -2.45% | 1.4% |
| Cc1ccc2c(c1)nc(-c1ccccn1)n2CCc1ccncc1 | 62.5% | 34.1% | 77% (active) | 90.3% (active) | 92.7% (active) | 53.8% |
| O=c1oc2ccccc2c(O)c1C(c1cccc(C(c2c(O)c3ccccc3oc2=O)c2c(O)c3ccccc3oc2=O)c1)c1c(O)c2ccccc2oc1=O | 26.6% | 37.5% | -2.7% | -17.6% | -5.3% | 67.8% |

| SMILES | growth inhibition [1] | growth inhibition [2] | growth inhibition [3] | growth inhibition [4] | growth inhibition [5] | growth inhibition [6] |
| --- | --- | --- | --- | --- | --- | --- |
| CC(=O)NC(=O)CCc1ccccc1 | -12.2% | -12.7% | -20.3% | -26.1% | -8.15% | -6% |
| COC(=O)/C=C(/N)CC(=O)OC | 16.9% | -25.4% | -8.35% | 10.9% | -15.9% | 1.75% |
| O=C(O)c1c(Cl)ccc([N+](=O)[O-])c1Cl | -4.45% | -24.2% | -8.95% | 8.8% | -10.6% | -1.45% |
| CC(Br)C(=O)n1c2ccccc2c2ccccc21 (configuration not stated) | 21.6% | 9.8% | 19.8% | -13.8% | 12.2% | 8.1% |
| O=C(c1ccccc1)c1cccc(C(=O)c2ccccc2)n1 | -7.5% | -12.7% | -17.7% | 1.9% | -13.8% | -8.55% |
| CSc1ccc2c(cc1=O)[C@@H](NC(=O)c1ccc([N+](=O)[O-])cc1)CCc1cc(O)c(O)c(O)c1-2 | 37.3% | 33.5% | 39.2% | 23.1% | 43.8% | 50% |
| O=c1cc(Nc2ccc(Cl)cc2)[nH]c(=O)[nH]1 | -1.45% | -5.45% | -5.55% | -61.9% | 6.2% | -7.65% |
| C/C(=N\n1cc(-c2ccccc2)nc1N)c1ccccc1 | -2.8% | 4.2% | 6% | 13.5% | 20.6% | 13.1% |
| C=C1[C@H](OCC(C)C)[C@@H](OCC(C)C)[C@@H](O)C(C)(C)/C=C/[C@H](C)C(=O)[C@@]2(O)C[C@H](C)[C@H](O)[C@@H]2[C@H]1OCC(C)C | -37.9% | -45% | -9.85% | -36.3% | -12.8% | -68.8% |
| CC(=O)/C(C)=N/Nc1ccccc1 | 7.35% | 8.6% | -2.6% | -11% | -5.7% | 11% |
| CC(=O)Nc1ccc(S(=O)(=O)Nc2cc(Cl)cc(Cl)c2)cc1 | 15.7% | -10.2% | -0.05% | 8.75% | 2.1% | -7.1% |
| CC(=O)Nc1ccc(C(=O)CC(c2ccccc2)N2CCOCC2)cc1 (configuration not stated) | 4.3% | 14.1% | 11.9% | -19% | 26.1% | 2.8% |
| CCOC(=O)C1/C(=C\O)C(=O)c2cc(OC)c(OC)cc2C1c1ccc(OC)c(OC)c1 (configuration not stated) | -0.5% | 0.9% | 20.6% | 8.35% | -5.95% | 21.9% |
| NC(C(=O)O)C(C(F)(F)F)C(F)(F)F (configuration not stated) | 0.95% | -15.2% | 4.5% | 1.55% | -15.7% | 6.5% |
| ClC1=C(Cl)C2(Cl)C3C(c4ccc(I)cc4C4C3C3(Cl)C(Cl)=C(Cl)C4(Cl)C3(Cl)Cl)C1(Cl)C2(Cl)Cl (configuration not stated) | 14.6% | 15.4% | 8.8% | 14.1% | 20.6% | 16.9% |
| C1CC(CCC2CCNCC2)CCN1 | 1.6% | 1.15% | 4.15% | -13.4% | 11.7% | 1.55% |
| O=C(Nc1ccc(Cl)cc1)P(=O)(O)c1ccccc1 | -11.8% | -0.95% | -23.1% | -26.8% | -16.8% | 18.1% |
| CCOCCN(CCOCC)c1ncnc2[nH]ncc12 | 9.15% | 5.15% | 9.95% | -25.2% | 21.6% | 10.6% |
